This passage reports max activity results from PubChem BioAssay AID1259420 (Broad Institute, 2018).

Structures are written as SMILES. Values joined by “and” are separate entries in the source; they are usually repeats but may differ in a detail not shown here. Equal values may be shown once. The whole screen tested about 1,000 compounds, of which about 250 (25%) were called active. Another 31% or so got no clear call; they are omitted. A selection follows. Results with a measured potency or affinity are listed apart. Unmarked numbers belong to inactive results. How the calls were made is not given here.

The nature of the assay: compound activity on host-cell Toxoplasma growth – dose response (AID 1259420).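 Further: host cells were HeLa; final incubation lasted 72 hours.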 The conditions noted are these: Toxoplasma gondii growth in host cells, no IFN-gamma; at 19.5 µM unless noted.
For the compound `COC[C@]12CCC[C@@H]1CN(S(=O)(=O)c1cccc(OC)c1)C2`, the max activity is 17.2%. On to `CN(C)CCN1CCC2(CCCN(C(=O)C3CCOC3)C2)C1=O` (stereo not drawn), for which the max activity was 31.3%. As for `COCC1CN(C(=O)c2ccccc2F)Cc2cnn(CC3CC3)c21` (stereo not drawn), the figure is -15.3% [at 10 µM]; as for `Cc1ccccc1-c1ccc([C@@H]2[C@@H](CO)N3C(=O)CN(C(=O)c4ccncc4)C[C@@H]23)cc1`, 15% [at 0.16 µM]; as for `COc1ccccc1S(=O)(=O)N1CC[C@H]2[C@H](CO)Nc3ccc(-c4ccc(C#N)cc4)cc3[C@H]21`, 19% [at 21 µM]. Regarding `c1cc(-c2nccn2CCn2ccnc2)ccn1`, the max activity is 7.6% [at 0.16 µM]. As to `O=C(Nc1ccccc1)c1ncn2c1CN(CC1CC1)S(=O)(=O)c1ccccc1-2`, the max activity was -5.31% [at 1.2 µM].

Turning to `O=C(NCc1ccccc1)c1cc(-c2cnc(N3CCCC3)nc2)cn1CC1CC1`, the max activity was -17.4% [at 10 µM]. As for `COc1ccccc1C#Cc1ccc([C@H]2[C@@H](CO)N3CCCCN(C(=O)C4CCC4)C[C@H]23)cc1`, the figure is 11% [at 0.16 µM]; as for `CN(C)CCOCC12CCCOC1CCN(C(=O)c1cccn1C)C2` (stereo not drawn), -18.9% [at 5 µM]. As for `CC(C)COC1CC2(CCN(C(=O)c3cccn3C)CC2)C1`, the figure is 9.82% [at 0.3 µM]. In the case of `CC(C)C#Cc1ccc([C@@H]2[C@@H](CO)N3C(=O)CN(C(=O)NC4CCCC4)C[C@H]23)cc1`, the max activity is -5.34%. In the case of `COCC(=O)N1CC(=O)N2[C@H](CO)[C@H](c3ccc(C#CC4CC4)cc3)[C@@H]2C1`, the max activity is -9.08% [at 5 µM]. Consider `COc1ccc(-c2ccc([C@@H]3[C@@H](CO)N4C(=O)CN(C(=O)C5CC5)C[C@@H]34)cc2)cc1`, for which the max activity is 19.5% [at 21 µM]. For `CN1CCCN(CC2(O)CCNC2)CC1` (stereo not drawn) the value was 11.3% [at 0.08 µM]. Turning to `Cc1cccc(-c2ccc([C@H]3[C@H]4CN(C(=O)c5ccc6c(c5)OCO6)CC(=O)N4[C@H]3CO)cc2)c1`, the max activity is 11.6%. With `CN1c2ccc(C3=CCCCC3)cc2[C@@H]2[C@@H](CCN2C(=O)C2CCOCC2)[C@H]1CO`, the max activity is -17.2% [at 5 µM].

On to `COc1ccc(-c2ccc3c(c2)[C@H]2[C@H](CCN2C(=O)Nc2ccccc2OC)[C@H](CO)N3C)cc1`, for which the max activity is -12.3% [at 0.6 µM]. As to `Cc1cccc(-c2ccc([C@@H]3[C@@H](CO)N4C(=O)CN(C(=O)c5ccc6c(c5)OCO6)C[C@H]34)cc2)c1`, the max activity is -5.13% [at 0.3 µM]. For `N#Cc1ccc(-c2ccc3c(c2)[C@@H]2[C@@H](CCN2C(=O)C2CCCCC2)[C@@H](CO)N3)cc1` the value was 24.3%; for `N#Cc1ccc(-c2ccc3c(c2)[C@H]2[C@H](CCN2C(=O)C2CCCCC2)[C@@H](CO)N3)cc1`, -26.1% [at 5 µM]. For `CCc1cnc(N2CCc3cc(C(=O)NCC4CC4)c(N(C)C)nc3CC2)nc1` the value was 11.8% [at 0.6 µM]. For `CO[C@@H]1CCN(S(=O)(=O)N(C)C)C[C@@H]1Cc1cccc(C)c1` the value was -8.52% [at 10 µM]; for `CCCCOCCOCCOCc1cc2c(cc1CCC)OCO2`, -10.5% [at 10 µM]; for `Cc1nc(N2CCCC2)nc2c1CCN(C(=O)c1ccoc1C)CC2`, -19.1% [at 10 µM]. For the compound `Cc1cc2nc(CN3CCCC(CCc4ccc(F)cc4F)C3)cc(=O)n2[nH]1` (stereo not drawn), the max activity is 5.72%. For `O=C(c1cnccn1)N1CC(=O)N2[C@H](C1)[C@H](c1ccc(-c3cccc(F)c3)cc1)[C@@H]2CO` the value was -9.23% [at 0.16 µM]. As for `O=C(c1cnccn1)N1CC(=O)N2[C@H](CO)[C@H](c3ccc(-c4cccc(F)c4)cc3)[C@H]2C1`, the figure is 15.4% and 19.8%; as for `C/C=C/c1ccc([C@H]2[C@@H](CO)N3C(=O)CN(C(=O)Nc4ccc(F)cc4)C[C@@H]23)cc1`, -13% [at 0.16 µM]; as for `O=C(Nc1ccc(F)cc1)N1CC(=O)N2[C@H](CO)[C@@H](c3ccc(-c4cccc(F)c4)cc3)[C@@H]2C1`, -6.88%. For the compound `O=C(c1cnccn1)N1CC(=O)N2[C@H](CO)[C@H](c3ccc(-c4cccc(F)c4)cc3)[C@@H]2C1`, the max activity was -10.6% [at 0.3 µM]. For `O=C(c1cnccn1)N1CC(=O)N2[C@H](C1)[C@@H](c1ccc(-c3cccc(F)c3)cc1)[C@@H]2CO` the value was 25.6%; for `Cc1ccc(-c2ccc([C@H]3[C@H]4CN(C(=O)NC(C)C)CC(=O)N4[C@H]3CO)cc2)cc1`, -10.6% [at 0.6 µM]. For `O=C(Nc1ccc(F)cc1)N1CC(=O)N2[C@H](CO)[C@@H](c3ccc(-c4cccc(F)c4)cc3)[C@H]2C1` the value was 13.4%. Consider `CC1CCCCN1C(=O)c1ccnn1-c1ccc2ccc(-c3ccccc3)cn12` (stereo not drawn), for which the max activity was -6.05% [at 5 µM]. As for `CC(=O)O[C@@H]1CC2C(C)(CC[C@H](O)C2(C)C)C2CC[C@]3(C)C(=CC(=O)O[C@H]3c3ccoc3)C21C` (stereo partly drawn), the figure is -5.91% [at 10 µM]; as for `CC(C)n1cnc2c(NCC3CC3)nc(C3CCN(C(=O)c4cccc(F)c4F)CC3)cc21`, 5.98% [at 1.2 µM]; as for `Cc1ccccc1-c1ccc(C2[C@@H]3CN(Cc4cocn4)C[C@H]2N3)cc1` (stereo partly drawn), 20.2%. For `COCC1COCCC12CCN(C(=O)c1ccc(C)nc1)CC2` (stereo not drawn) the value was 6.91% [at 2.6 µM]; for `CCCN(C/C=C/I)C1CCc2cccc(O)c2C1` (stereo not drawn), 15.1%. Regarding `CC(C)NC(=O)N1CC(=O)N2[C@@H](CO)[C@H](c3ccc(/C=C/c4ccccc4)cc3)[C@@H]2C1`, the max activity was -13.4% [at 0.16 µM].

On to `O=C(C1CCOCC1)N1CC(=O)N2[C@H](C1)[C@H](c1ccc(/C=C/c3ccccc3)cc1)[C@@H]2CO`, for which the max activity was -15.6% [at 2.6 µM]. `CC1=NN(C2CCS(=O)(=O)C2)C(=O)C1(Sc1ccccc1)Sc1ccccc1` (stereo not drawn): the max activity is 14.4% [at 10 µM].
